Screens (PubChem BioAssay)
A350 autofl – compounds fluorescent in Alexa 350 spectral region; 11% of 59,000 active; max dye-equivalent concentration, M; AID 590; Compound autofluorescence, 340/450 nm, Alexa 350 dye-equivalents; active compounds read high; in the data active = max dye-equivalent concentration above about 10 nM; inconclusive = mostly about 1.1 nM to 9.6 nM
HSD17B inh – inhibitors of human HSD17B10 dehydrogenase; recombinant HSD17B10, NADH fluorescence kinetic; 7.6% of 75,000 active; AID 893; Potency, µM (series often up to 57.1 µM), for inactives: at the top dose activity change, negative = inhibition, actives largely listed as inhibitors;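 note: the protocol describes HADH2 (HSD17B10) and not the HSD17B4 of the title; potency is the fitted concentration of half-maximal effect; % is set by controls: 0 for no effect and ±100 for the full control effect; nearly all actives have a fitted effect of over 70% in size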
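Enzyme plus compound, 15 min room temperature; substrate mix added (NAD+ 1 mM, beta-hydroxybutyryl-CoA 90 uM final); plates read kinetically for NADH fluorescence. HADH2 was His-tagged, E. coli-derived, 20 nM.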
HADH2 inh – inhibitors of human HADH2 dehydrogenase; Q99714; recombinant HADH2, NADH fluorescence, beta-hydroxybutyryl-CoA; Potency, µM (series often up to 57.1 µM), inactives show at the highest dose activity change, negative = inhibition, usual class: inhibitors; 3.4% of 73,000 active; note: potency is the fitted concentration of half-maximal effect; % is set by controls: 0 for no effect and ±100 for the full control effect; nearly all actives have a fitted effect of over 60% in size
Target sequence (Q99714 whole entry, looked up, one chain of several): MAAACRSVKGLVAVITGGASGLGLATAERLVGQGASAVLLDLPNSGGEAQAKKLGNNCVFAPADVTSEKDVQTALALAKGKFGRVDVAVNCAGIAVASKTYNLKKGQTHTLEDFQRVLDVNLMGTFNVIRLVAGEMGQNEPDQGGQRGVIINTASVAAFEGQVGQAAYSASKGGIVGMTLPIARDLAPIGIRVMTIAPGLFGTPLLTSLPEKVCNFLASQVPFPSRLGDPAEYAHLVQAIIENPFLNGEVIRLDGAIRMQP
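Buffer 100 mM Tris-HCl pH 9.0/0.01% Tween-20; HADH2 20 nM; NAD+ 1 mM; beta-hydroxybutyryl-CoA 90 uM (all final). 15 min cpd preincubation, RT.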
AID923 – qHTS Assay for Allosteric/Competitive Inhibitors of Caspase-1: Spectroscopic Profiling in AFC Spectral Region | 1.1% of 75,000 active | Potency, µM (highest dose often 57.5 µM), inactives show at the highest dose fluorescence increase, actives largely listed as activators | compound fluorescence, AFC spectral region (405/520 nm); note: potency is the fitted concentration of half-maximal effect; 0% is about no effect
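Compound autofluorescence profiled at 405 nm ex/520 nm em during kinetic caspase 1 run (50 nM enzyme, 5 uM Ac-WEHD-AFC, HEPES pH 7.5, 10 mM DTT). Titration up to 57 uM; baseline from regression intercept, normalized to AFC standard curve.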
CRE Fsk mod – CRE-bla signaling modulation under forskolin stimulation | CHO CRE-bla reporter (cAMP response element driving beta-lactamase), forskolin EC10, beta-lactamase ratio | Potency, µM (titrated, usually from 38.2 µM), without a hit: top-dose activity change, negative = inhibition, hits mostly activators | 2.5% of 71,000 active; active = well fitted activation curve with a large enough effect in the signal ratio, with a control signal flat, not every such curve was filed as active; inconclusive = small, poorly fitted or top-dose-only effect, or effect the other way, or a change in a side signal; the % refers to the signal ratio; note: potency is the fitted concentration of half-maximal effect; % of control where 0% means no effect
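CRE-bla CHO cells stimulated with EC10 NKH 477 (water-soluble forskolin) and compound titrations, 3 h at 37C; beta-lactamase read with CCF4 after 2 h at room temperature. Activity from 460/530 nm emission ratio, AC50 values for positive or negative modulation.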
4-MU autofl – 4-MU region autofluorescence. compound autofluorescence, 340/450 nm, 4-MU equivalents; active compounds read high. max dye-equivalent concentration, M. 11% of 59,000 active. AID 589; in the data active = max dye-equivalent concentration above about 10 nM; inconclusive = mostly about 1.1 nM to 9.6 nM
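Compounds in 100 mM Tris, pH 8.0, incubated 15 min at room temperature, then fluorescence read at 340 nm excitation/450 nm emission. Signal converted to 4-MU dye-equivalent concentration using an on-plate six-point 4-MU standard curve.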
CHO via 24h – CHO cell toxicity at 24 h by ATP luminescence | shares compounds with CRE Fsk mod | 120 tested, under 10 active | CRE-bla CHO viability, ATP luminescence, 24 h | activity, negative = viability loss, % at 46.1 µM | AID 905
CHO via 40h – reduces CRE-bla CHO cell viability after 40 hours | shares compounds with CRE Fsk mod | CRE-bla CHO viability, ATP luminescence, 40 h | Potency, µM, inactives show max response, actives largely listed as inhibitors | 120 tested, under 10 active
CRE-luc potent – confirmation of CRE signaling potentiators in HEK293 CREB reporter cells. HEK293 CRE-luc2P, NKH477 EC10 potentiation, luminescence, 4 h. Potency, µM (doses to about 38.3 µM), for inactives: at the highest dose activity, positive = activation, usual class: activators. 80% of 120 active. shares compounds with CRE Fsk mod
The depositor's hits bear a star; i = inactive; ? = inconclusive; / = no result shown; [ ] = dose if it differs, or a comment. In the library only some 14% were active in any assay of this set; here they are far more common. Unless noted, calls come from the whole dose curve; as a rule, active = well fitted curve in the direction sought with a large enough effect; inconclusive = small, poorly fitted or top-dose-only effect, or another doubt; inactive = no such curve, though single readings can be large; an effect the other way counts as inactive or inconclusive.

SMILES	A350 autofl	HSD17B inh	HADH2 inh	AID923	CRE Fsk mod	4-MU autofl	others
Cc1ccnc(-n2c(C)nc3ccccc3c2=O)c1	/	7.4%	1.3%	-2.1%	-3.1%	/
CN1CCc2cc(O)cc3c2[C@H]1Cc1ccc(O)c(O)c1-3	2.5e-08M*	25.1µM*	1.58µM*	1.0%	1.9%	2.72e-08M*
Cn1c(O)c(C=Nc2ccc(Cl)cc2)c(=O)n(C)c1=O	/	?	-4.3%	8.8%	-1.9%	/
Cc1cccc(C)c1N	/	3.2%	-1.4%	0.0%	3.3%	/
ClCC(Br)CBr (configuration not stated)	/	0.4%	-4.2%	-0.3%	-1.5%	/
C[N+]1(C)CCO[C@](O)(c2ccc(-c3ccc([C@]4(O)C[N+](C)(C)CCO4)cc3)cc2)C1	i	-3.1%[25.6 µM]	6.0%[25.6 µM]	1.6%[25.7 µM]	-2.6%[17.1 µM]	i
CN1CCc2cc(Cl)c(O)cc2[C@H]2c3ccccc3CC[C@@H]21	/	10.7%	-5.0%	0.2%	/	/
Cc1ccc2c(c1)CC1(CN2C)C(=O)NC(=O)N(C(C)C)C1=O (configuration not stated)	?	10.1%	24.9%	1.0%	2.5%	i
CC1=CC(=O)c2c(O)cccc2C1=O	/	12.6µM*	/	3.5%	/	/
COc1cc(CCN)ccc1O	i	5.0%	9.3%	0.5%	-1.9%	i
c1ccc(C2CC3CC(c4ccco4)N2O3)cc1 (configuration not stated)	/	-2.0%	4.1%[11.4 µM]	1.5%	-5.4%[7.6 µM]	/
C=CCN1CCc2cccc3c2[C@@H]1Cc1ccc(O)c(O)c1-3	?	25.1µM*	0.316µM*	-2.1%	-7.0%	?
Cc1nc2ccccc2c(=O)n1-n1cnnc1	i	9.5%	0.7%	0.3%	?	i
Nc1nc2ccc(Cl)cc2c2nc(-c3ccco3)nn12	i	5.7%	7.5%	-2.8%	0.2µM*	i	CHO via 24h=-26.0;CHO via 40h=?;CRE-luc potent=?
O=[N+]([O-])c1cccc2c([N+](=O)[O-])cccc12	/	7.8%	7.8%	-2.4%	0.6%	/
Cn1c(O)c(C=NCCOc2ccc(Cl)cc2)c(=O)n(C)c1=O	/	4.1%	-3.8%	-0.9%	10µM*	/	CHO via 24h=1.0;CHO via 40h=-13.4%;CRE-luc potent=12.6µM*
COc1ccc(Cc2nccc3cc(OC)c(OC)cc23)cc1OC	?	9.4%	11.9%	-2.2%	0.158µM*	?	CHO via 24h=?;CHO via 40h=?;CRE-luc potent=0.708µM*
COc1ccc(N=C(C)c2c(O)n(C)c(=O)n(C)c2=O)c(OC)c1	i	1.0%	10.2%	0.2%	?	i	CHO via 24h=-2.6;CHO via 40h=-13.4%;CRE-luc potent=12.6µM*
CCCN1CCc2cc(O)cc3c2[C@H]1Cc1ccc(O)c(O)c1-3	1.64e-08M*	25.1µM*	3.16µM*	1.0%	?	1.79e-08M*
Cn1cc(CCC(=O)N2CCC3(CC2)OCCO3)c2ccccc21	?	?	2.6%	-0.5%	-12.6%	?
O=C(Oc1ccccc1)N1CCC2(CCCN(Cc3nccs3)C2)CC1	i	4.5%	2.0%	6.9%	?	i
CCCNc1oc(-c2cccc3ccccc23)nc1C#N	8.15e-07M*	6.31µM*	25.1µM*	10µM*	?	7.76e-07M*
Cc1ccc(CCN2CC(C(=O)N3CCC4(CC3)OCCO4)CC2=O)cc1 (configuration not stated)	i	-0.4%	4.9%	-1.3%	?	i
